Reference: the supplement of paper PMC6555819

Experiments:
Test in all cases: PBM binding z-score (relative to random genomic background probes); higher = stronger binding; sequences stand for … in GC…GCGATTGACAGCGTAGAATGAAGG
[1] = test system: FXR:RXRa (NR concentration 270 nM, RXRa partner concentration 90 nM)
Method in brief: (§1)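 Binding z-scores were set against random background probes. The data came from custom Agilent 4×180K protein-binding microarrays carrying double-stranded probes with 34-nt variable regions, incubated 1 h with ligand-free nuclear receptor dimers. Partner-specific antibodies detected binding, and scanned fluorescence was regression-normalized.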

[2] = test system: LXRa:RXRa (NR concentration 270 nM, RXRa partner concentration 90 nM)
Method in brief: as §1

[3] = test system: LXRa homodimer (NR concentration 270 nM)
Method in brief: as §1

[4] = test system: LXRb:RXRa (NR concentration 270 nM, RXRa partner concentration 90 nM)
Method in brief: as §1

[5] = test system: LXRb homodimer (NR concentration 270 nM)
Method in brief: as §1

[6] = test system: PPARa:RXRa (NR concentration 270 nM, RXRa partner concentration 90 nM)
Method in brief: as §1

[7] = test system: PPARg:RXRa (NR concentration 180 nM, RXRa partner concentration 90 nM)
Method in brief: as §1

[8] = test system: PPARg:RXRa 270nM:90nM, anti-RXR (NR concentration 270 nM, RXRa partner concentration 90 nM)
Method in brief: as §1

[9] = test system: PPARg:RXRa 30nM:10nM, anti-RXR (NR concentration 30 nM, RXRa partner concentration 10 nM)
Method in brief: as §1

[10] = test system: PPARg:RXRa 90nM:30nM, anti-RXR (NR concentration 90 nM, RXRa partner concentration 30 nM)
Method in brief: as §1

[11] = test system: PPARg:RXRa DBDmut IVT, anti-RXR (DBD mutation: RXRa K156A/R161A, NR concentration 270 nM, RXRa partner concentration 90 nM)
Method in brief: as §1

[12] = test system: PPARg:RXRa IVT, anti-PPARg (NR concentration 270 nM, RXRa partner concentration 90 nM)
Method in brief: as §1

[13] = test system: PPARg DBDmut:RXRa IVT, anti-PPARg (DBD mutation: PPARg1 K132A/R137A, NR concentration 270 nM, RXRa partner concentration 90 nM)
Method in brief: as §1

[14] = test system: PPARg DBDmut IVT, anti-PPARg (DBD mutation: PPARg1 K132A/R137A, NR concentration 270 nM)
Method in brief: as §1

[15] = test system: PPARg homodimer (NR concentration 180 nM)
Method in brief: as §1

[16] = test system: PXR:RXRa (NR concentration 270 nM, RXRa partner concentration 90 nM)
Method in brief: as §1

[17] = test system: PXR homodimer (NR concentration 270 nM)
Method in brief: as §1

[18] = test system: RARa:RXR (NR concentration 270 nM, RXRa partner concentration 90 nM)
Method in brief: as §1

[19] = test system: RARa homodimer (NR concentration 270 nM)
Method in brief: as §1

[20] = test system: RARb:RXRa (NR concentration 270 nM, RXRa partner concentration 90 nM)
Method in brief: as §1

Sequence	PBM binding z-score [1]	PBM binding z-score [2]	PBM binding z-score [3]	PBM binding z-score [4]	PBM binding z-score [5]	PBM binding z-score [6]	PBM binding z-score [7]	PBM binding z-score [8]	PBM binding z-score [9]	PBM binding z-score [10]	PBM binding z-score [11]	PBM binding z-score [12]	PBM binding z-score [13]	PBM binding z-score [14]	PBM binding z-score [15]	PBM binding z-score [16]	PBM binding z-score [17]	PBM binding z-score [18]	PBM binding z-score [19]	PBM binding z-score [20]
CCTACTGGGCCAAAGGTCATTCATTCCAATGCTC	4.99	5.4	5.18	5.18	1.33	6.7	12.2	10.6	10.6	11.8	5.26	6.63	2.52	-0.185	4.56	5.58	2.49	6.3	1.85	4.46
CCGAGGAGGTTATGGGGCATTCAGGCAACGGTGA	1.52	1.44	0.15	1.86	-0.173	2.84	1.66	2.11	0.0714	1.39	0.461	1.61	-0.326	-0.847	1.13	0.815	-0.214	1.43	-0.195	1.73
TCTGCTAGGTCAGTAGGTCAGCTAACGAGCTGCC	1.81	1.55	0.12	1.18	-0.0966	3.55	4.84	5	2.51	4.29	4.75	6.23	0.586	0.0507	0.729	1.3	-0.386	2.58	-1.38	3.79
TCGAGTAGGTTAGGGGCATTCAAAATGGCGTCGA	0.3	0.524	-0.23	1.22	-0.0733	1.38	1	1.98	1.27	1.69	2.11	1.45	-0.544	-0.184	0.857	0.792	0.65	0.797	0.0472	1.24
AGAACGAGGGCAATGAGTAGATAGCACGGGTGGC	0.288	0.27	-0.537	-0.239	-0.59	1.49	1.6	1.05	0.241	0.733	2.9	2.75	0.5	-0.201	0.383	0.323	0.226	0.413	0.137	2
TAGCCTAGGTCATTCAGGGGCCTGTATAGAAAGC	4.5	3.47	0.422	2.66	0.91	3.5	2.01	2.08	0.363	1.19	1.43	2.65	-0.0905	-0.0908	0.863	1.75	-0.488	2.51	-0.792	3.52
TTACCAAGGTGAGCTGAGATCGTTGATCCAACTC	-0.243	-0.689	-0.907	-0.704	-1.18	0.12	-0.0237	0.4	-0.0278	0.278	1.12	1.5	-0.91	-0.653	-1.58	0.00925	-1.19	-0.376	-1.19	0.893
TTATATAGGTAAACAGGTGAAAGTCCGTAAGTTA	0.62	0.679	0.481	0.738	0.246	3.31	5.61	4.75	2.93	4.41	6.54	6.8	2.26	1.83	1.4	0.532	0.398	0.957	1.15	0.687
AGTACAGGGTCACTAGGCCAGAGTAGGTACGAAT	5.64	3.74	-0.159	3.25	0.166	5.73	7.54	6.4	2.95	5.23	3.37	5.52	0.92	0.785	2.13	3.07	0.0901	4.21	0.585	4.23
TCGAGTTGGTTAGTCGGGGCATTCAGCCAACATA	0.0149	-0.0453	-0.453	0.513	-0.685	0.218	-0.686	0.5	1.2	0.81	0.597	0.172	-0.755	-0.529	-0.2	0.148	0.163	0.142	-0.783	0.122
TCTTGTAGATCAAGCAGGCTAAGAAAGCCTGAGT	-0.142	-0.307	-0.525	-0.376	-0.474	0.113	-0.409	0.913	2.4	1.59	1.46	0.173	-0.469	1.11	-0.6	-0.424	-0.306	-0.588	-1.2	-0.756
TCGCGGAGGACACGAAGGTCAGAGCTTTCCAGAG	0.923	0.953	0.0426	0.704	-1.29	1.84	0.306	1.15	0.607	0.901	0.6	0.577	-0.818	-2.01	1.37	1.83	0.425	1.74	0.1	3.26
ATATGTAGGTTATCGGGTTATTCAGTTTGCGCAT	1.49	1.81	1.11	2.23	1.29	3.81	6.03	4.99	2.41	4.37	7.05	7.32	2.24	2.13	2.36	1.88	1.38	1.79	2.46	1.11
CAAACTAGGTTAAAGGTCAAAGTCGAGCCAACCA	6.87	6.3	5.27	6	2.67	7.07	13.2	11	14.1	13.4	7.78	8.2	3.63	3.37	5.35	6.11	1.51	7.9	3.41	4.76
CCTACTGGGACAAGGTCATTGATCAGTCAAAGCA	3.62	3.43	1.26	3.06	0.0323	4.22	4.54	4.7	1.99	3.78	3.79	4.66	-0.0252	-0.0828	2.28	3.8	1.59	3.89	0.375	3.26
TGAATGAGGTTAAAGAACAGGGAACGTGGCGTCG	2.39	1.98	-0.259	1.32	0.39	3.38	2.53	3.32	1.51	3.04	1.89	2.33	0.69	0.463	0.725	1.13	0.0217	1.52	0.262	1.95
CATCCAAGGTCAGAGAGGTCAGTGAATGCCGAGT	6.31	5.84	4.54	4.58	1.57	5.23	4.13	4.43	1.5	2.83	2.91	3.85	0.635	-0.591	4.41	6.17	12	5.72	3.06	5.38
TCTTGTAGATCGGCAGGTTAAGAAAGCTGGCCAA	0.24	0.472	-0.48	0.25	-0.432	0.736	-0.656	1.28	2.42	2.02	1.25	0.377	-0.018	-0.268	0.0916	0.349	-0.293	0.55	-0.734	0.257
GTACCAAGATGAATAGGTCGTTGATGAGTAGGCG	-0.271	-0.137	-0.17	-0.161	-0.482	0.287	0.526	-0.163	-0.282	-0.197	-0.366	-0.096	-0.257	0.255	0.369	-0.0822	0.0588	0.0569	0.21	0.0592
ACTAGCAGGCCAAGGGTCAGTCAAGATTAGTCCG	1.44	1.16	-0.0253	1.33	-0.691	3.79	6.42	6.45	5.89	6.62	0.997	2.79	-0.401	-0.926	1.54	1.69	-0.439	2.56	-0.0893	2.85
CAGCCTAGGTCAGGGCCAGTCTAGGAGGAACGTT	1.43	0.988	-0.566	0.24	-1.33	2	0.484	0.9	-0.591	0.125	1.23	1.44	-1.02	-1.49	0.16	0.386	-0.83	1.06	-0.6	3.28
TCTATTAGTTGATAAGGGCAACCGAAACAGCGGA	0.612	0.486	0.203	0.463	0.396	0.736	0.322	1.86	3.81	2.97	1.65	0.714	0.803	1.07	0.853	0.671	0.649	0.881	0.996	1.6
TCTATTAGTTGATTAGGCCAACCGAAACAGCGGA	0.75	0.591	0.444	0.663	0.882	0.722	0.22	2.07	3.98	3.02	2.31	0.958	0.847	0.784	1.2	0.477	0.547	0.834	1.24	0.707
ATCTCTAGGTAAAGTACAGTGAAAGATCGATAGA	0.412	0.617	0.207	0.131	0.745	0.0903	0.761	0.842	0.832	0.623	2.11	2.03	1.17	1.25	1.14	0.119	0.479	0.369	1.59	0.586
GCTCGGAGGACAAAGTCAGAGCTTTGTCCGTAGA	-0.547	-0.56	-0.429	-0.512	-0.588	-0.568	-1.55	-0.786	-1.61	-0.843	-1.01	-0.327	-0.892	-1.25	-0.791	-0.547	-0.9	-0.547	-1.22	0.845
TGAATCAGGTTATAAGATCAGGGAACGTTGCAAA	0.101	0.162	-0.396	0.0988	-0.425	0.709	0.475	0.863	0.155	0.477	0.57	1.03	1.01	0.775	2.15e-05	-0.146	-0.197	-0.101	0.428	0.25
TCTCGTAGATCAAGCAGGTTAAGAAAGCCTGAGT	-0.462	-0.196	-0.257	-0.0905	-1.19	0.4	-0.54	0.861	2.47	1.83	1.63	-0.598	-0.611	-0.106	-0.511	0.225	-0.267	0.111	-0.712	-0.255
GCTTACGGATCAAAGGTTATAGCATGAATAGAAT	1.93	2.43	0.189	2.49	-0.332	4.12	5.77	6.43	4.61	7.07	-0.119	1.82	0.708	0.266	0.616	2.38	-0.00589	3.61	0.0862	1.42
CCTAGTAGGTCAGGAGGTCACACACCGGATATGA	5.48	4.97	2.62	4.41	0.811	5.81	9.01	7.34	6.14	7.5	7.03	7.47	1.73	1.02	4.99	4.94	1.33	6.63	3.21	4.72
